Bioassay records deposited in PubChem by several laboratories.
aSyn UTR inh – MLPCN primary screen, SNCA 5' untranslated region | alpha-synuclein 5'UTR reporter, inhibitor activity | actives 0.82% (n = 300,000) | inhibition, % (tested at 7.5 µM); in the data active = inhibition above about 60%; inconclusive = no clear call, values can overlap the other calls;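 note: H4 neuroglioblastoma cells stably carrying SNCA 5'UTR luciferase fusion; 0% = DMSO wells and 100% = positive control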
KLF5 inh – KLF5 expression inhibitors, primary screen, DLD-1 cells, luminescence; DLD-1 KLF5 promoter-luciferase reporter; inhibition, % at 5 µM; actives 0.23% (n = 290,000); AID 1700, 2009;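 active = inhibition above a per-plate limit of that plate's mean compound inhibition plus 3 SD, cut at about 60% in these data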;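 note: 0% = DMSO wells and 100% = LY294002 at 200 µM; higher means less KLF5 promoter-driven luciferase light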
HIF act – HIF pathway transcriptional activators, primary screen, cell-based, U2OS HRE-luciferase, luminescence; U2OS HRE-luciferase reporter; normalized: DMSO 0%, desferrioxamine 100%; actives 0.32% (n = 300,000); activation, % at 7.5 µM (by protocol);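 active = mean activation of at least 10% of the iron chelator positive control signal, with at least half of replicates also reaching 10%; inconclusive = mean and replicate majority disagree about reaching 10%; inactive = mean and most replicates under 10%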
Platelet DG rel – inhibitors of platelet dense granule secretion, primary screen, cell-based, MLPCN, human platelets; human platelet-rich plasma, SFLLRN dense granule ATP release, luminescence; inhibition, %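 (compounds screened at 7.5 µM in platelet-rich plasma)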; actives 0.22% (n = 300,000);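 active = mean replicate score, as percent of positive control, at or above 50; inconclusive = mean below 50 but at least one replicate at or above 50; inactive = mean and every replicate below 50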
Wee1 degr inh – Wee1 degradation inhibitors, primary screen, cell-based, HeLa, Wee1K328M-luciferase, luminescence | Wee1-like protein kinase (Homo sapiens), P30291 | HeLa Luc-Wee1K328M stability; 100% = proteasome inhibitor MG132 effect | reporter increase, % at 5 µM | actives 1.2% (n = 220,000);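 active = activation above the mean of all tested compounds plus 3 SD, set per screening run, cut at about 8.8% in these data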;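 note: cells exposed to compound for 20 h before luminescence read; 0% = DMSO alone and 100% = MG132 at 30 µM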
Target sequence (P30291 whole entry K328M): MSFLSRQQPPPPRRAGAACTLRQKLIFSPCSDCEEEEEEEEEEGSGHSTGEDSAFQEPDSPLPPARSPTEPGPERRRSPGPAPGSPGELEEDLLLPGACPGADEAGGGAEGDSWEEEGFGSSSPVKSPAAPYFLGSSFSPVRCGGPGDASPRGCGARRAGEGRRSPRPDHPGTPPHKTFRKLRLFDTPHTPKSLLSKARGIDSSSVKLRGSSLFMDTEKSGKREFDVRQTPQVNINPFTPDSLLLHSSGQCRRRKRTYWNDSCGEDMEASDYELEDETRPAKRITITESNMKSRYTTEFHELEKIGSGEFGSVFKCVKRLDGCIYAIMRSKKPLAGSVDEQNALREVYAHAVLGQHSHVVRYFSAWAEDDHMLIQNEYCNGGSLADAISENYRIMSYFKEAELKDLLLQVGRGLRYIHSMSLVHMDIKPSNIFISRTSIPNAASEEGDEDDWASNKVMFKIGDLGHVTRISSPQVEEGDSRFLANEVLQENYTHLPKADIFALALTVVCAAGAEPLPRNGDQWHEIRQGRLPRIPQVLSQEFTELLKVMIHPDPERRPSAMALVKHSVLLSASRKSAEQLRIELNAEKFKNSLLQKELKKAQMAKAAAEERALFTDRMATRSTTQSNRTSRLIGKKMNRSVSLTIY
Active calls of the source: *; ? = inconclusive; · = no result given. Most compounds without a hit are left out; they make up all but 2.1% or so of the library.

SMILES	aSyn UTR inh	KLF5 inh	HIF act	Platelet DG rel	Wee1 degr inh
O=C(CN1CCN(c2ccccc2)CC1)N1N=CCC1c1ccccc1 (centres undefined)	-1.5	6.8	0.0	78.2*	-1.1
COc1ccc(C(C)=O)cc1CSc1nc2ccccc2c(=O)n1-c1ccccc1	25.0	-7.9	0.2	15.4	-0.8
CN(C)CCCN(C(=O)c1cc(-c2cccs2)nc2ccccc12)c1nc2ccc(F)cc2s1	98.9*	-34.7	0.9	1.9	·
CCc1ccc(CNC(=O)Cc2ccc(NC(=O)C3=C(C)OCCS3)cc2)cc1	65.8*	42.9	2.5	1.0	·
COc1cc2c(cc1OC)-c1cc(NC3CCCCC3)nc(=O)n1CC2	50.2	-39.6	-0.8	65.3*	2.9
COc1ccc(-c2nc3ccccc3s2)cc1O	85.4*	-63.9	-3.8	·	-1.5
Cc1ccc(-n2nc3ccc(N)cc3n2)c(C)c1	65.9*	-47.9	-1.3	-11.1	·
COc1ccccc1-c1cc2nc(C)c(CCC(=O)NCc3ccc(F)cc3)c(C)n2n1	20.1	-41.8	-3.2	0.6	4.7
Cc1ccc(-c2nc3cc(N)ccc3o2)cc1Br	-53.9	-158.2	1.8	4.5	·
C=CC[n+]1c(-c2ccc(OC)cc2)csc1NNC(=O)Nc1ccccc1	-17.5	-42.8	1.9	-3.3	-2.9
O=C(O)c1ccc(/C=N/NC(=O)c2ccc(F)cc2)cc1	-1.9	2.5	-0.5	-0.6	-2.4
CCOc1ccccc1/C=N/NC(=O)c1cccc(S(=O)(=O)N2CCOCC2)c1	0.8	-1.9	0.1	0.3	-2.1
Nc1nc(N)nc(COc2ccccc2)n1	-106.5	-91.8	1.0	-1.5	9.4*
CCOC(=O)Nc1nc(-c2ccccc2)c(C(=O)c2ccccc2)s1	116.7*	55.4	0.5	-3.7	0.7
O=C(N/N=C/c1ccc(O)cc1O)c1ccc(CN2C(=O)c3cccc4cccc2c34)cc1	62.5*	44.6	13.1*	-3.9	5.2
O=C(CCCN1C(=O)/C(=C/c2ccccc2Cl)SC1=S)NNC(=O)c1ccc(Cl)cc1	64.7*	10.5	-2.2	-10.5	3.0
Nc1ccc(C(=O)Nc2nc3ccccc3s2)cc1	-4.7	-103.2	·	4.7	8.9*
N#CCc1ccc(NC(=O)/C=C/c2ccc([N+](=O)[O-])o2)cc1	-38.4	-15.5	-1.5	25.4	9.3*
COc1ccc(OC)c(NC(=O)c2nc(S(=O)(=O)Cc3ccccc3)ncc2Cl)c1	99.5*	44.8	-5.5	22.7	·
COc1ccc(C(=O)Nc2ccc3[nH]ccc3c2)cc1	66.4*	·	-2.7	57.8*	·
COC(=O)c1sccc1NC(=O)CC1C(=O)NCCN1C(=O)c1ccccc1 (centres undefined)	9.1	10.4	3.4	-3.5	-0.2
CCOc1ccc(C(CC(=O)O)NC(=O)Cc2ccc(Cl)cc2)cc1 (centres undefined)	12.7	-34.0	0.9	-2.3	·
CCOc1ccc(-c2cnc3ccccc3n2)cc1	92.2*	26.7	-5.8	8.8	3.8
COc1cc2sc3ccc(C#CC4(O)CCCCC4)cc3c(=O)c2cc1OC	-136.6	·	3.0	56.0*	·
CN(C)c1cccc(C(=O)NCCCSc2ccccc2)c1	-7.7	-58.2	0.7	-2.9	·
SMILES	aSyn UTR inh	KLF5 inh	HIF act	Platelet DG rel	Wee1 degr inh
O=C(C=C=Nc1ccccc1)C(=O)N=C=Cc1ccccc1	-19.1	-3.7	2.3	52.9*	1.5
O=c1oc2cc(OCc3c(F)cccc3Cl)ccc2cc1-c1ccccn1	-107.4	-29.7	0.7	1.8	-3.9
CCCNC(=O)c1ccc2c(=O)c(O)c(-c3ccsc3)[nH]c2c1	86.7*	·	3.9	0.3	·
COCCN1C(=O)c2oc3ccccc3c(=O)c2C1c1cccc(O)c1 (centres undefined)	-3.3	-0.5	-0.3	-6.9	0.8
Cc1cccc(/C=N/NC(=O)c2cc(C3CC3)nc3ccccc23)n1	-4.9	2.0	0.4	2.5	·
Cc1oc2c(c(=O)c1C)C(=O)CC(c1ccccc1)C2 (centres undefined)	8.7	-29.6	-0.4	15.4	-1.5
c1ccc(-c2noc(C3CCC3)n2)nc1	-53.9	-59.3	0.5	-8.0	-0.4
